Experimental data from ChEMBL document CHEMBL3988442, “University of Dundee, Small-Polar-MMV Screening Library” (2021).
The campaign covered roughly 69,000 compounds. About 950 (1.4%) showed an effect of 50% or more. Many of the other results were omitted from the sample, so strong results are more common in it than they were.

Tested on: Mycobacterium tuberculosis
Experiment: Cornell M. t heat shock assay; note: in the data most compounds retested in dose-response had high values
Format: functional, organism-based
Parameters: dose or concentration left out as unconfirmed

Compound | Percent Effect [%]
CC(C)N(C)Cc1cncc2c1CCN(C1CCOCC1)C2.Cl.Cl.Cl | 21.63
CCc1ncnc2c1CCN(C(=O)c1ccccn1)CC2.O=C(O)C(F)(F)F | -22.3
COc1nc2cc(C)ccc2cc1CN(C)Cc1cc(C)[nH]n1.O=C(O)CC(O)(CC(=O)O)C(=O)O | -1.641
CC(=O)c1ccc(NC(=O)NC(C(=O)N(C)C)C(C)C)cc1 (stereo not given) | 30.77
COc1cccc(Cn2c(C3CCNCC3)cc3cccnc32)c1.Cl | 0.437
COc1ccc(CN(Cc2ccccn2)Cc2cncn2C)cc1.O=C(O)CC(O)(CC(=O)O)C(=O)O | 72.33
O=C(NC1CCCC1)c1nc2c(o1)CN(C(=O)CCO)C2 | 6.229
COCC1CN(Cc2cnn(C)c2)Cc2nn(C)cc21.O=C(O)C(F)(F)F (stereo not given) | -8.537
Cc1cnc(N2CCc3c(CNc4ccnc(C)n4)cncc3C2)nc1.Cl | 12.07
COc1nn(C)c2c1CCCN(C(=O)c1cccc(C)n1)C2.O=C(O)C(F)(F)F | 26.28
Cl.O=C(NCc1ccc(Cl)cc1)N1CCN(CC(O)C2CC2)CC1 (stereo not given) | 7.084
CN(C)CCN1CC[C@@H]2O[C@@H](COCC(=O)N3CCCC3)CC[C@@H]21.O=C(O)C(F)(F)F.O=C(O)C(F)(F)F | -33.31
Cc1cnccc1-c1cnn(CCNC(=O)c2ccncc2)c1C1CC1.Cl | -0.5476
Cc1nc(C2(O)CCCNCC2)sc1CCOc1ccccc1F.Cl (stereo not given) | -4.166
O=C(C1NCCc2[nH]cnc21)N1CCC2(C=Cc3ccccc32)CC1 (stereo not given) | 4.298
Cl.O=C(N1CCCC1)C1(Cc2ccc(-c3cccs3)cc2)CCNC1 (stereo not given) | -20.63
Cn1cccc1C(=O)N1C[C@H]2CN(CC3CC3)C(=O)[C@H]2C1 | 12.5
OC1(CN2CCCC2)CCCN(Cc2c[nH]c(CC3CCCC3)n2)C1 (stereo not given) | 109.3
COc1cccc(Nc2nc(-c3ccncc3)nc3c2CNCC3)c1.Cl | 9.794
Fc1ccc(CN[C@@H]2COC[C@H]2c2ccc(F)cc2)cc1.O=C(O)CC(O)(CC(=O)O)C(=O)O | 2.118
Cc1ccc(C(=O)Nc2cn[nH]c2)cc1 | -8.204
O=C(CCN1CCC(C(=O)c2cc(F)ccc2F)CC1)NC1CC1 | -9.281
COCCN1CCN(CCS(C)(=O)=O)CC1C (stereo not given) | -13.47

Compound | Percent Effect [%]
Cl.Cl.O=C(NCc1cncc2c1CCN(C1CCOCC1)C2)c1ccco1 | 7.016
Cc1ccc(CN[C@@H]2COC[C@H]2c2ccc(F)cc2)cc1C.O=C(O)CC(O)(CC(=O)O)C(=O)O | -6.111
O=C(Nc1cnccn1)[C@@H]1CC[C@@H]2[C@@H](CCN2Cc2nccs2)O1.O=C(O)C(F)(F)F | 0.9525
Cc1noc(C)c1C(=O)NCc1ccnc(OCC(F)(F)F)c1 | 0.8028
Cc1cc(C[C@@H]2COC[C@H]2NCc2ccc(C(C)C)cc2)on1.O=C(O)CC(O)(CC(=O)O)C(=O)O | 9.353
O=C(CC1CC1)N1CCn2cc(Cn3cccn3)nc2C1.O=C(O)C(F)(F)F | -0.6568
COc1ccc(CN2C[C@@H](N(C)Cc3ccco3)[C@H]3OCCC[C@H]32)cc1.O=C(O)C(F)(F)F.O=C(O)C(F)(F)F | 2.974
Cc1nc2c(Nc3ccc(C#N)cc3)nc(N)nc2n1C | 5.734
CN(Cc1ccccc1)C(=O)CS(=O)(=O)Cc1ccc(Cl)c(Cl)c1 | 47.42
O=C(O)C(F)(F)F.O=C(c1cnccn1)N1C[C@@H](OCc2cccnc2)[C@H]2OCCC[C@H]21 | -23.96
Cl.O=C(O)CC1CN(Cc2ccccc2)CCO1 (stereo not given) | 70.76
Cl.Oc1cc(C2CCNCC2)nc(-c2ccsc2)n1 | -3.533
Cc1cc(C2CCCN(CC(=O)Nc3nc4c(s3)CCC4)C2)n[nH]1 (stereo not given) | 104
O=C(O)CCC(=O)Nc1nn(Cc2ccccc2Cl)cc1Cl | 2.15
CCN1Cc2cc(F)ccc2N(C(C)=O)CCC1=O | 51.48
Cc1ccc(C)c(-n2ncc(C(=O)N(C)CCc3ccccn3)c2N)c1 | 29.21
Cl.Cn1cc([C@@H]2CN(S(=O)(=O)c3ccccc3F)C[C@H]2N)c2ccncc21 | -1.741
CCCn1cc(-c2cc(-c3ccoc3)c(C#N)c(N)n2)c(C)n1 | 75.39
CCCC(=O)N1C[C@@H]2CCN(c3cnccn3)C[C@@H]2C1.O=C(O)C(F)(F)F | -8.378
CCN1Cc2cc(F)ccc2N(CC(O)C(F)(F)F)CCC1=O (stereo not given) | 51.9
Cc1ccc(N2CCN(c3ccccc3C)CC2C)nn1 (stereo not given) | 2.644
O=C(N1CCCC1)N1CC[C@H]2[C@H]1CCN2c1ncccn1.O=C(O)C(F)(F)F | -10.67
Cc1csc([C@@H]2C[C@H]3CN(c4ncc(F)cn4)C[C@H]3O2)n1.O=C(O)C(F)(F)F | 25.07

Compound | Percent Effect [%]
CCn1ccnc1CNCc1ccc(C)cc1OC(C)(C)C | 55.22
Cc1nc2cc(=O)[nH]n2c(C)c1CC(=O)NC(C)C | -0.1861
Cc1ccsc1CN1CCc2nc3ccsc3c(=O)n2CC1.Cl | 3.746
CNC(=O)CN1CCCC12CCN(C(=O)c1ccsc1)CC2.O=C(O)C(F)(F)F | -20.96
CC(C)(C)n1nc(C(=O)NC2CCN(CC(N)=O)CC2)cc1C1CC1 | 19.52
CCCC1CN(CCOc2ccccc2)C(=O)c2cccnc2O1 (stereo not given) | -5.894
Cc1cnn(CCNCc2csc(-c3ccc(F)cc3)n2)c1 | 22.16
Cn1ccnc1CN1CCC2(CC(=O)N(c3cncnc3)C2)C1.O=C(O)C(F)(F)F (stereo not given) | 8.638
CC(C)Cc1nc(CN2CCc3onc(-c4cccc(F)c4)c3C2)no1 | 52.2
COCCNC(=O)Cn1c(-c2cccc(Cl)c2)nc(C)c(CCO)c1=O | 68.55
CCCc1nc(CNC(=O)Cc2csc(C)n2)cs1 | 8.263
O=c1[nH]c(-c2ccncc2)nc2c1CCN(S(=O)(=O)N1CCCC1)C2 | -2.171
CC(C)Cc1cc(C(=O)NC(C)(C)c2nnc(N)s2)n(C)n1 | 18.34
CN(C)C(=O)CO[C@@H]1CC[C@H]2[C@H]1OCCN2c1ncc(F)cn1.O=C(O)C(F)(F)F | 7.03
CCOC(=O)C(CO)NC(=O)CCc1cccc(OC2CCCC2)c1 (stereo not given) | -10.42
COCC(=O)NCc1cc(=O)n2c(n1)CN(CC1CC1)CCC2.O=C(O)C(F)(F)F | 0.2802
CCc1noc(CNCC2CCCN2c2cccnn2)n1 (stereo not given) | 11.99
Cc1nc[nH]c1C(=O)N1CCC2(CC1)CN(CCN(C)C)C(=O)O2 | 17.79
CN(Cc1nccs1)c1nc(-c2ccccn2)nc2c1CCNCC2 | 47.94
O=C(CC1CC1)N1CCC2(CCCN(CCOc3ccccc3)C2)C1.O=C(O)C(F)(F)F (stereo not given) | -8.964
O=S1(=O)C[C@@H]2[C@H](C1)N(Cc1cc(Cl)cc(Cl)c1)CCN2CC1CC1 | 99.37
CN(C(=O)C(c1c(F)cccc1Cl)N(C)C)c1nccs1 (stereo not given) | -3.774
COc1cc2cc(C)c(SCCN3CCCCC3)nc2cc1OC.Cl | 8.064

Compound | Percent Effect [%]
Br.Cc1ccc(N(CC(=O)c2ccc(Br)cc2)C2=NCCCCC2)cc1 | 103.6
CCN(CC)c1ccc(NS(=O)(=O)c2cncc(F)c2)cn1 | -17.45
Cc1ccc(CN2CC[C@@H]3O[C@@H](C(=O)N4CCN(C)CC4)C[C@@H]32)cc1.O=C(O)C(F)(F)F.O=C(O)C(F)(F)F | 25.47
O=C(c1ccc2[nH]ccc2c1)N1CCn2cnc(COCC3CC3)c2C1 | 54.29
CCCc1nc(NCCOC)c2c(n1)c(C)nn2CC | -17.61
COc1ccccc1OCCNCc1c(C)nn(C)c1N(C)C.Cl | 31.69
CC(C)CCC1=NC2(CCN(C(=O)N3CCN(C)CC3)CC2)C(=O)N1 | 15.27
O=C(C1CCC1)N1CCC(=O)N(C2CC2)Cc2cc(F)ccc21 | 39.59
O=C(O)c1cc(/C=C/c2ccccc2)ncn1 | -25.85
COC1CN(C(=O)CC(C)C)CCC(=O)N(C)c2ccccc21 (stereo not given) | 33.11
Cc1cnn(C2CN(Cc3noc(C4CC4)n3)C2)c1 | 9.159
Cc1nc(NCc2noc(C3CCCO3)n2)c2sccc2n1 (stereo not given) | -5.869
COc1ccc(CN2CCC3(CC(=O)N(c4cncnc4)C3)C2)cc1.O=C(O)C(F)(F)F (stereo not given) | -12.31
CC(Cn1cccn1)NCc1csc2c1CCCC2 (stereo not given) | -4.744
Cc1cnn(CCNCc2csc(-c3ccco3)n2)c1 | 52.61
CCCc1cncnc1N1CCC(NCc2ccncc2)CC1 | 4.573
Cn1cc(-c2nc(CNCCn3cccn3)cs2)cn1 | -4.068
CCN(CC)CCn1c(=O)oc2ccccc21.Cl | 76.75
Cc1cc(N2CCC(CO)(CC3CCCCO3)CC2)c2ccccc2n1 (stereo not given) | -3.721
Cc1nc(CN2CCO[C@H]3[C@@H](OCc4cccnc4)CC[C@@H]32)cs1.O=C(O)C(F)(F)F.O=C(O)C(F)(F)F | -27.98
CN1CCc2nc(C3CCCCN3Cc3ccccc3Cl)ncc2C1 (stereo not given) | -4.117
